Several values for one entry are separate records, joined by “and”; a condition that tells them apart may be missing. Identical values can stand only once. The campaign covered roughly 5,500 compounds. About 2,000 (36%) were called active. Inconclusive results (about 18%) are left out. Cut-off read from the data, not from the text of the source: active = normalized growth mostly below about 0.91 (no sharp cut-off); inconclusive = no clear call, values can overlap the other calls; inactive = mostly above about 0.92. The list shows a part of the results.
Assay: chemical genetic growth profiling, strain panel (AID 1159580);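 note: tested at 20 µM; growth read once vehicle control cultures reached saturation at 30 °C; 1 = growth at the plate median or of vehicle wells; lower values mean less growth of the strain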
Conditions: S. cerevisiae deletion strains, growth OD

Measured: normalized growth

NC(=NCCCCCCN=C(N)N=C(N)Nc1ccc(Cl)cc1)N=C(N)Nc1ccc(Cl)cc1
active: locus YAL013W, strain DEP1, stronger effect = lower value 0.056 | locus YAL021C, strain ccr4, stronger effect = lower value 0.0662 | locus YAL026C, strain drs2, stronger effect = lower value 0.0626 | locus YAL030W, strain snc1, stronger effect = lower value 0.0546 | locus YBL061C, strain skt5, stronger effect = lower value 0.058 | locus YBR009C, strain hhf1, stronger effect = lower value 0.0582 | locus YBR021W, strain FUR4, stronger effect = lower value 0.0878 | locus YBR023C, strain chs3, stronger effect = lower value 0.0607 | locus YBR171W, strain sec66, stronger effect = lower value 0.0764 | locus YBR229C, strain ROT2, stronger effect = lower value 0.0485 | locus YBR231C, strain swc5, stronger effect = lower value 0.0617 | locus YBR279W, strain paf1, stronger effect = lower value 0.057 | locus YCL011C, strain gbp2, stronger effect = lower value 0.0584 | locus YCL016C, strain dcc1, stronger effect = lower value 0.0623 | locus YCL029C, strain bik1, stronger effect = lower value 0.0646 | locus YCL061C, strain MRC1, stronger effect = lower value 0.064 | locus YCL069W, strain vba3, stronger effect = lower value 0.0598 | locus YCR088W, strain abp1, stronger effect = lower value 0.0598 | locus YDL005C, strain med2, stronger effect = lower value 0.0712 | locus YDL035C, strain GPR1, stronger effect = lower value 0.0531 | locus YDL040C, strain nat1, stronger effect = lower value 0.0593 | locus YDL074C, strain BRE1, stronger effect = lower value 0.0847 | locus YDL101C, strain DUN1, stronger effect = lower value 0.0564 | locus YDL134C, strain PPH21, stronger effect = lower value 0.049 | locus YDL185W, strain tfp1, stronger effect = lower value 0.0606 | locus YDL192W, strain arf1, stronger effect = lower value 0.0624 | locus YDR001C, strain nth1, stronger effect = lower value 0.0588 | locus YDR069C, strain doa4, stronger effect = lower value 0.0603 | locus YDR101C, strain arx1, stronger effect = lower value 0.0584 | locus YDR137W, strain rgp1, stronger effect = lower value 0.0872 | locus YDR150W, strain NUM1, stronger effect = lower value 0.0563 | locus YDR159W, strain sac3, stronger effect = lower value 0.0896 | locus YDR162C, strain NBP2, stronger effect = lower value 0.0503 | locus YDR195W, strain ref2 0.121 | locus YDR297W, strain sur2, stronger effect = lower value 0.0547 | locus YDR318W, strain mcm21, stronger effect = lower value 0.0658 | locus YDR334W, strain swr1, stronger effect = lower value 0.0626 | locus YDR335W, strain msn5, stronger effect = lower value 0.0581 | locus YDR388W, stronger effect = lower value 0.0574 | locus YDR392W, strain spt3, stronger effect = lower value 0.0798 | locus YDR502C, strain sam2, stronger effect = lower value 0.0629 | locus YEL003W, strain gim4, stronger effect = lower value 0.0531 | locus YEL037C, strain rad23, stronger effect = lower value 0.0554 | locus YEL061C, strain CIN8 (second series), stronger effect = lower value 0.0594 | locus YEL061C, strain CIN8, stronger effect = lower value 0.0488 | locus YER015W, strain faa2, stronger effect = lower value 0.0825 | locus YER016W, strain bim1, stronger effect = lower value 0.058 | locus YER110C, stronger effect = lower value 0.0744 | locus YER111C, strain swi4, stronger effect = lower value 0.0705 | locus YER155C, strain BEM2 (second series), stronger effect = lower value 0.087 | locus YER155C, strain BEM2, stronger effect = lower value 0.0622 | locus YER167W, strain BCK2, stronger effect = lower value 0.0527 | locus YFR010W, strain ubp6, stronger effect = lower value 0.0674 | locus YGL078C, strain dbp3, stronger effect = lower value 0.65 | locus YGL086W, strain mad1, stronger effect = lower value 0.0564 | locus YGL167C, strain pmr1, stronger effect = lower value 0.0727 | locus YGL173C, strain kem1, stronger effect = lower value 0.0668 | locus YGL227W, strain vid30, stronger effect = lower value 0.0612 | locus YGL240W, strain doc1, stronger effect = lower value 0.0747 | locus YGL248W, strain PDE1, stronger effect = lower value 0.0464 | locus YGL253W, strain hxk2, stronger effect = lower value 0.0538 | locus YGR078C, strain PAC10, stronger effect = lower value 0.0508 | locus YGR135W, strain pre9, stronger effect = lower value 0.0694 | locus YGR229C, strain SMI1, stronger effect = lower value 0.0582 | locus YGR252W, strain gcn5, stronger effect = lower value 0.146 | locus YHR013C, strain ard1, stronger effect = lower value 0.103 | locus YHR027C, strain rpn1, stronger effect = lower value 0.058 | locus YHR030C, strain SLT2, stronger effect = lower value 0.051 and 0.102 | locus YHR079C, strain IRE1 (second series), stronger effect = lower value 0.0602 | locus YHR079C, strain IRE1, stronger effect = lower value 0.112 | locus YHR094C, strain hxt1, stronger effect = lower value 0.0587 | locus YHR129C, strain ARP1, stronger effect = lower value 0.0541 | locus YHR142W, strain chs7, stronger effect = lower value 0.0756 | locus YHR200W, strain rpn10, stronger effect = lower value 0.0614 | locus YIL066C, strain RNR3, stronger effect = lower value 0.0507 | locus YIL073C, strain SPO22, stronger effect = lower value 0.128 | locus YIL125W, strain kgd1, stronger effect = lower value 0.898 | locus YIR030C, strain dcg1, stronger effect = lower value 0.0593 | locus YJL092W, strain hpr5, stronger effect = lower value 0.0573 | locus YJL095W, strain BCK1 (second series), stronger effect = lower value 0.0565 | locus YJL095W, strain BCK1, stronger effect = lower value 0.0587 and 0.0988 | locus YJL115W, strain asf1, stronger effect = lower value 0.0702 | locus YJL129C, strain trk1, stronger effect = lower value 0.0784 | locus YJL134W, strain LCB3, stronger effect = lower value 0.0499 | locus YJL154C, strain vps35, stronger effect = lower value 0.0596 | locus YJL164C, strain tpk1, stronger effect = lower value 0.0644 | locus YJL166W, strain qcr8, stronger effect = lower value 0.0585 | locus YJL168C, strain set2, stronger effect = lower value 0.059 | locus YJL187C, strain SWE1 (second series), stronger effect = lower value 0.0495 | locus YJR043C, strain POL32, stronger effect = lower value 0.0601 | locus YJR066W, strain TOR1, stronger effect = lower value 0.00766

Source: PubChem BioAssay AID1159580 (chemical genetic matrix, 2015)
